The values below come from PubChem BioAssay.

The structures appear in SMILES notation. Active and inactive are the calls of the source.

Assay [1] concerns PRMT1 (protein arginine N-methyltransferase 1). Briefly: small molecules binding arginine methyltransferase PRMT1 – biochemical, small-molecule microarray, 635 nm fluorescence, primary screen (AID 1088).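 Note: binding of Prmt1 protein to compounds spotted on small-molecule microarray slides.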 To be noted: higher = more signal.
Assay [2] can be described thus: growth effects on S. cerevisiae YJM789 – YJM789 clinical isolate, OD600, 24 h, basal, primary screen (AID 1089).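 Note: growth of clinical yeast isolate S. cerevisiae YJM 789 seeded 1000 cells per well; test concentration not given here.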 To be noted: higher = more signal, called active from +8 up or from −8 down.
A short description of assay [3]: S. pombe growth modifiers, basal conditions – strain 972, OD600, 24 h, no modulator, primary screen (AID 1090).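 Note: basal condition with compound alone and no growth modifier present; test concentration not given here.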 To be noted: S. pombe 972 growth, higher = more signal, called active from +8 up or from −8 down.
Assay [4] can be described thus: budding yeast growth modifiers under rapamycin – strain BY4716, OD600, 96 h, primary screen (AID 1091). Note: test concentration not given here. Particulars: S. cerevisiae BY4716 + rapamycin, higher = more signal, called active from +8 up or from −8 down.
Assay [5] has as its target Torsin-1A-interacting protein 2 (Homo sapiens) (UniProt Q8NFQ8). Briefly: small molecules binding lysate-expressed LULL1 – cell lysate, human LULL1 lysate, 635/667 nm fluorescence, primary screen (AID 1092).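 Note: probe is lysate of COS7 cells overexpressing human LULL1; score merges per-feature 667 nm fluorescence with signal-to-noise.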 To be noted: small-molecule microarray, hLULL1 lysate binding, 635 nm fluorescence; higher = more signal.
Assay [6] is described as follows: optical density change of DRC41 E. coli – strain DRC41, OD650, 24 h, E. coli filamentation project, primary screen (AID 1093).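 Note: MC1000 strain lacking acrAB efflux and sulA so SOS filamentation is blocked; test concentration not given here.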 To be noted: E. coli DRC41 growth, higher = more signal, called active from +8 up or from −8 down.
A short description of assay [7]: probe aLefty2 binding to arrayed compounds – biochemical, biotinylated probe, 635/667 nm fluorescence, primary screen (AID 1094).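 Note: score merges spot fluorescence near 667 nm with spot signal-to-noise ratio.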 To be noted: small-molecule microarray, higher = more signal.
The subject of assay [8] is Noggin (protein binding on small-molecule microarray). Briefly: small molecules binding Noggin protein – biochemical, 635/667 nm fluorescence, primary screen (AID 1095).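 Note: score merges 667 nm feature fluorescence with signal to noise over triplicate slides.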 To be noted: 635 nm fluorescence, higher = more signal.
For assay [9], the target named is Neurogenic locus notch homolog protein 3 (Homo sapiens) (UniProt Q9UM47). Briefly: small molecules binding NOTCH3 protein – biochemical, 635/667 nm fluorescence, primary screen (AID 1096). To be noted: small-molecule microarray, 635 nm fluorescence, higher = more signal.
Chain of Neurogenic locus notch homolog protein 3 (Homo sapiens) (Q9UM47 whole entry, looked up): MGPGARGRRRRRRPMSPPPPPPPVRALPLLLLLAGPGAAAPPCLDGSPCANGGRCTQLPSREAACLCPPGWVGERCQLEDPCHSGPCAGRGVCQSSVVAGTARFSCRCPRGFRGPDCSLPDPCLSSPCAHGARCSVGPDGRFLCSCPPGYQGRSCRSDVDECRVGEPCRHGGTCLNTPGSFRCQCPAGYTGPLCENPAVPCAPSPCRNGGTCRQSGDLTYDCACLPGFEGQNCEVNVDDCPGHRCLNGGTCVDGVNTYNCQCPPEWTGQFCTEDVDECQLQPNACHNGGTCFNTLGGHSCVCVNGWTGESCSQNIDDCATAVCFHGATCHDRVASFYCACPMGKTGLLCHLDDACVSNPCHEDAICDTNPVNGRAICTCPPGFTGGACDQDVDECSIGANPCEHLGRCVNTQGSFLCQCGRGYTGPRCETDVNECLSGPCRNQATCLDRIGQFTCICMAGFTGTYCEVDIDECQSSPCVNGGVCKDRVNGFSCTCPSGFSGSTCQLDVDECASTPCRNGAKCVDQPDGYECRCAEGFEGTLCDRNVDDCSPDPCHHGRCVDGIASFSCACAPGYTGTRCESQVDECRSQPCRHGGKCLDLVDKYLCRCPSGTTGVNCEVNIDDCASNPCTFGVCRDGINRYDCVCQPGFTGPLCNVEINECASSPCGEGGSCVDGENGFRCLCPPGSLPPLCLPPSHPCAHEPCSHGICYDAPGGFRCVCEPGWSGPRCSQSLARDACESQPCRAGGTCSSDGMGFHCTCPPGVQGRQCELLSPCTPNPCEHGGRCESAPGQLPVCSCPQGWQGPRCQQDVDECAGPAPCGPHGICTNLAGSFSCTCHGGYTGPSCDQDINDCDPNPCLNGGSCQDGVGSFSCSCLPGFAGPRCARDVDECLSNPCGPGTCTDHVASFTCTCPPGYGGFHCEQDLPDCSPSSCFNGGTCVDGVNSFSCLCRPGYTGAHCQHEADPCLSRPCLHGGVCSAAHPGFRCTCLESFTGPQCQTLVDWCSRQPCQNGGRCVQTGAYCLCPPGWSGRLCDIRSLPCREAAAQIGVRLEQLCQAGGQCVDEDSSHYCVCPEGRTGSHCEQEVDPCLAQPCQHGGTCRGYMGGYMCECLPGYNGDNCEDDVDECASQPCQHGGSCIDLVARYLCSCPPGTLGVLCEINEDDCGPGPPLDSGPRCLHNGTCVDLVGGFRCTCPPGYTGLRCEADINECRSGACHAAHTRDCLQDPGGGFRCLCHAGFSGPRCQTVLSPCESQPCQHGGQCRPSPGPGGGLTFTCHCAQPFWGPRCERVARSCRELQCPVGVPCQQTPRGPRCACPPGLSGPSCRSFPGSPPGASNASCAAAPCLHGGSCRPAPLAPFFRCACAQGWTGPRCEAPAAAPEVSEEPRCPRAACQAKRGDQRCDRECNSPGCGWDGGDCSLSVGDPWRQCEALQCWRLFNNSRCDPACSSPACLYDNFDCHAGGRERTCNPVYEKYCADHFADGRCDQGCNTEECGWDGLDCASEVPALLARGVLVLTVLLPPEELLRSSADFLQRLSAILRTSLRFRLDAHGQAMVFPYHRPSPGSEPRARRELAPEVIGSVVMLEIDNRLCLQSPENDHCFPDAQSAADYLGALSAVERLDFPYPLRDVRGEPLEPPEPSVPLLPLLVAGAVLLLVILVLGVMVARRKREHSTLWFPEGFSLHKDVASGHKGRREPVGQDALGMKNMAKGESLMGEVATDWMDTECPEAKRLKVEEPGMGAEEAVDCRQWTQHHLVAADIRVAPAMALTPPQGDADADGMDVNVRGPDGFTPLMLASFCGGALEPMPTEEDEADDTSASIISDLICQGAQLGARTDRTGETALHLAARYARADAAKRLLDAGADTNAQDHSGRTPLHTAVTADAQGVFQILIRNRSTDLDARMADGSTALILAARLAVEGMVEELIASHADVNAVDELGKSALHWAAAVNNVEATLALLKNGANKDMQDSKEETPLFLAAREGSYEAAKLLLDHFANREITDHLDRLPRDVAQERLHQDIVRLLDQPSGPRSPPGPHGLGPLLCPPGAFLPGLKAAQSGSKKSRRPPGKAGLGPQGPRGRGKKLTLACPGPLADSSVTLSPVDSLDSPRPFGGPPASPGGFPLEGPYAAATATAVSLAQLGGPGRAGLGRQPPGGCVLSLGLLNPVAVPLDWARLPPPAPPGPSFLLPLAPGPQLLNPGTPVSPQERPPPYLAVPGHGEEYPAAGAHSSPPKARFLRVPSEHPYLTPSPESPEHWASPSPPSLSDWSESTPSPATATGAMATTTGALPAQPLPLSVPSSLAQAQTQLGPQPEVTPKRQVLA
Assay [10] in a line: probe aEGFR binding to arrayed compounds – biochemical, biotinylated probe, 635/667 nm fluorescence, primary screen (AID 1097).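 Note: probe is a biotinylated anti-EGFR antibody binding compounds printed on slides; score combines fluorescence near 667 nm and signal to noise of each spot.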 To be noted: small-molecule microarray, higher = more signal.
The test system of assay [11] is Plasmodium falciparum Sir2 (PF13_0152, Sir2A). Briefly: Plasmodium falciparum Sir2A binding compounds – biochemical, small-molecule microarray, 635 nm fluorescence, primary screen (AID 1098).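 Note: score merges spot fluorescence intensity with its signal-to-noise ratio.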 To be noted: fluorescence 635 nm, higher = more signal.
Assay [12] in a line: probe aDKK1 binding to arrayed compounds – biochemical, biotinylated probe, 635/667 nm fluorescence, primary screen (AID 1099).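 Note: score merges 667nm spot fluorescence with signal to noise across triplicate slides; reference of the scale not given here.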 To be noted: small-molecule microarray, higher = more signal.
A short description of assay [13]: probe aCHRDL2 binding to arrayed compounds – biochemical, biotinylated probe, 635/667 nm fluorescence, primary screen (AID 1100). Particulars: small-molecule microarray, higher = more signal.
Assay [14] can be described thus: change in splice reporter luminescence, either direction, cell-based, HEK293, spliceosome inhibition project, primary screen (AID 1101).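 Note: HEK293 cells carrying a splicing-competent luciferase reporter gene; test concentration not given here.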 Particulars: HEK293 splicing luciferase reporter, 24 h, higher = more signal, called active from +8 up or from −8 down. For orientation: In a reporter assay the amount or activity of a reporter protein is the signal.
Assay [15] has as its target Fibroblast growth factor 10 (Homo sapiens) (UniProt O15520). Briefly: compounds binding fibroblast growth factor 10 – biochemical, small-molecule microarray, 635 nm fluorescence, primary screen (AID 1102). Particulars: FGF10 binding, fluorescence 635 nm, higher = more signal.
Assay [16] concerns glycogen synthase kinase-3 (GSK3A per assay name; protocol says GSK3B). Briefly: compounds binding glycogen synthase kinase-3 – biochemical, small-molecule microarray, 635 nm fluorescence, GSK3A, primary screen (AID 1103). Note: the record names both GSK3A and GSK3B. Particulars: fluorescence 635 nm, higher = more signal.
Assay [17] concerns the target Epidermal growth factor receptor (Homo sapiens) (UniProt P00533). Briefly: compounds binding epidermal growth factor receptor – biochemical, small-molecule microarray, 635 nm fluorescence, primary screen (AID 1104).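 Note: score merges 667 nm emission intensity with spot signal to noise over triplicate slides.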 To be noted: EGFR binding, higher = more signal.
Assay [18] has as its target Follistatin-related protein 3 (Homo sapiens) (UniProt O95633). Briefly: compounds binding follistatin-related protein 3 – biochemical, small-molecule microarray, 635 nm fluorescence, primary screen (AID 1105).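 Note: score merges emission near 667 nm and signal to noise per printed spot across three slides.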 To be noted: FSTL3 binding, higher = more signal.
Assay [19] deals with Dickkopf-related protein 1 (Homo sapiens) (UniProt O94907). Briefly: small molecules binding DKK1 protein – biochemical, small-molecule microarray, 635 nm fluorescence scan, primary screen (AID 1106).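 Note: score merges emission near 667 nm with signal to noise over three replicate slides.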 Particulars: higher = more signal.
Chain of Dickkopf-related protein 1 (Homo sapiens) (O94907 whole entry, looked up): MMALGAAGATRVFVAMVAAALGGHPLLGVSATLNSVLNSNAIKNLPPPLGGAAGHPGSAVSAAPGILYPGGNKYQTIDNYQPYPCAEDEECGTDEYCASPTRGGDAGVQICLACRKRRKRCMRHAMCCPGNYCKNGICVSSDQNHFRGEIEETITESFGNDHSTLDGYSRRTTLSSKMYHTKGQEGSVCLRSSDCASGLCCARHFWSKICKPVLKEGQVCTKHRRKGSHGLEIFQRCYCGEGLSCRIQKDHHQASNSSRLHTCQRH
Assay [20] relates to Inhibin beta A chain (activin A). Briefly: small molecules binding activin A – biochemical, small-molecule microarray, 635 nm fluorescence scan, primary screen (AID 1107).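 Note: mouse activin A protein probed at 4.33 µg/mL on printed slides; score merges bound-protein fluorescence near 667 nm with spot signal-to-noise.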 Particulars: INHBA, higher = more signal.

Chain of Follistatin-related protein 3 (Homo sapiens) (O95633 whole entry, looked up): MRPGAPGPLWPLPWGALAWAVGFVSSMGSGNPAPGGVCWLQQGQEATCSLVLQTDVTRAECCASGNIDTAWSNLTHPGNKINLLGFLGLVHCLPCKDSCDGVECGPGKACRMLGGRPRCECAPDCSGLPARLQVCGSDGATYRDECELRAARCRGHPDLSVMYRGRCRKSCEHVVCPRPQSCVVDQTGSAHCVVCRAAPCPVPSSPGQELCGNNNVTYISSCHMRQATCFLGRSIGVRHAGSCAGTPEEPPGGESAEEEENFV
Chain of Torsin-1A-interacting protein 2 (Homo sapiens) (Q8NFQ8 whole entry, looked up): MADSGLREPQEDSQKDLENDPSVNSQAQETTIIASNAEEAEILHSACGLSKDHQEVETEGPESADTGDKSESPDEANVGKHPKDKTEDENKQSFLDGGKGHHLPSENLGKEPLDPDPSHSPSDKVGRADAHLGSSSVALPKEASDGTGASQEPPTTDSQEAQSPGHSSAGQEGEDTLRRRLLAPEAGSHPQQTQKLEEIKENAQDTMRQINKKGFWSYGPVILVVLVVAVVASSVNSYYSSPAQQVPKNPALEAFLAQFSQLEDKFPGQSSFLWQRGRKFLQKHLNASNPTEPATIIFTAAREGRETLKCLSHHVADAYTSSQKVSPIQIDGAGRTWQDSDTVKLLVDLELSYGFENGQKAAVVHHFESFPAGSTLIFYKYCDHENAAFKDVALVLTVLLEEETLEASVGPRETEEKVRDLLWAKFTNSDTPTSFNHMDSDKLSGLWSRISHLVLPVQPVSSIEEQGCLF
Chain of Epidermal growth factor receptor (Homo sapiens) (P00533 whole entry, looked up): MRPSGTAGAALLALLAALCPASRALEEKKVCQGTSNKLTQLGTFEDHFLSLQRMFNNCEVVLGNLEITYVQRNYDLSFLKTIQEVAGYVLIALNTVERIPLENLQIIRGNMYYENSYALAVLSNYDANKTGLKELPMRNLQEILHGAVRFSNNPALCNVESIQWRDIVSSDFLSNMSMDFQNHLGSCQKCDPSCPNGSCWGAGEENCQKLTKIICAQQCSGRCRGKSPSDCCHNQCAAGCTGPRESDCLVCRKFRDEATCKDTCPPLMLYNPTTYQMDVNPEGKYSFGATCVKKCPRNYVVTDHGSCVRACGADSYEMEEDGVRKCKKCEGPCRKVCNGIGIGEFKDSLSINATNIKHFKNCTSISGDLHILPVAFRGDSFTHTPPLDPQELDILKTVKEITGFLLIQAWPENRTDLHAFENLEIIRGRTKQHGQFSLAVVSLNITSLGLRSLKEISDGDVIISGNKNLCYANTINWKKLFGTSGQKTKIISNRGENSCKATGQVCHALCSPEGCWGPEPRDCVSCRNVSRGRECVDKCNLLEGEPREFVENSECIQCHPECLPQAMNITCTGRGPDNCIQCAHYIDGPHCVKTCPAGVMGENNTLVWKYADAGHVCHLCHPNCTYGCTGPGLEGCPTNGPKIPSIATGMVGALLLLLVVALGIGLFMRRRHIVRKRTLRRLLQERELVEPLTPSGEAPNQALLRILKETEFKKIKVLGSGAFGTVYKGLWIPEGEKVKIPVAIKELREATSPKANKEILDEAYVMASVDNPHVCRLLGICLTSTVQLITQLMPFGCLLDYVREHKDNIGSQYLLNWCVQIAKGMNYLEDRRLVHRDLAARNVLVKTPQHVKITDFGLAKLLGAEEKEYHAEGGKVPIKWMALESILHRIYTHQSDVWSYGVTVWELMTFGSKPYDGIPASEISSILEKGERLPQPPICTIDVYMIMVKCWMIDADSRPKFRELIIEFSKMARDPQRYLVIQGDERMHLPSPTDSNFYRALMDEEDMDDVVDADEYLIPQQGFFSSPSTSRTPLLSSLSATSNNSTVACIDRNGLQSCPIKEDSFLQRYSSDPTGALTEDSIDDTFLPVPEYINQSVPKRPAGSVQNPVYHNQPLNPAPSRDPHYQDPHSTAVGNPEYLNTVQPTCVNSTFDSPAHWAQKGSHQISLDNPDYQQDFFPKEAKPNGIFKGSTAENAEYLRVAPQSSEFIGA
Chain of Fibroblast growth factor 10 (Homo sapiens) (O15520 whole entry, looked up): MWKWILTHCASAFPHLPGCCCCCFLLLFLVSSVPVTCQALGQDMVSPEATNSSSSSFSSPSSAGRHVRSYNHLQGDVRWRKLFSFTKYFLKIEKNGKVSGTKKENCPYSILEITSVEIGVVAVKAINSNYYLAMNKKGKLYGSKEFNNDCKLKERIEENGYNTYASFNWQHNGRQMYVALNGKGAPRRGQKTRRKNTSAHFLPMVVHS

Take `O=C(C1N=C(c2ccc(OCCCO)cc2)N(c2ccccc2)O1)N1CCCCC1` (stereo not given): the composite z-score in assay [1] was 1.54; in [5], 2.95; in [7], 0.226; in [8] it was 0.684; in assay [9] it was 0.288; in assay [10], 0.0542. In addition, the composite z-score in assay [11] is 0.984; in assay [12], 0.88; in assay [13], 0.0556; in assay [15], 0.648; in assay [16], 1.22; in [17], -0.0036. For the same molecule, the composite z-score in assay [18] worked out at 0.181; in [19], 0.291; in assay [20], 0.088. In addition, the z-score was -0.537 (inactive) in [2]; -0.734 (inactive) in assay [3]; 0.0484 (inactive) in [4]; 0.828 (inactive) in assay [6]; -0.577 (inactive) in assay [14].
Turning to `CN1C(=O)C2C=CC(C(O)c3cccn3C)N(Nc3ccc([N+](=O)[O-])cc3[N+](=O)[O-])C2C1=O` (stereo not given), the composite z-score is 0.0715 in assay [1]; 0.711 in assay [5]; 0.269 in [7]; 0.5 in [8]; -0.266 in [9]; 0.0365 in assay [10]. In addition, the composite z-score was 0.0859 in [11]; 0.821 in assay [12]; 0.897 in [13]; 0.219 in [15]; -0.269 in [16]; -0.157 in [17]. The results for the composite z-score in assay [18], in [19] and in assay [20] were -0.0164, -0.31 and 1.12, respectively. In addition, the z-score in [2] is 0.82 (inactive); in [3] it was 1.33 (inactive); in assay [4], 0.731 (inactive); in assay [6], -0.345 (inactive); in assay [14], 1.15 (inactive).
For the molecule `CC(C)C(CO)N1C(=O)[C@@H]2C3C(=O)OCCC/C=C\[C@H]3OC23C=CCN(Cn2nnc4ccccc42)C(=O)[C@@H]13` (stereo not given in full), the composite z-score was 0.828 in assay [1]; 3.72 in [5]; -0.159 in [7]; -0.421 in assay [8]; 0.144 in assay [9]; -0.268 in assay [10]. Moreover, the composite z-score in assay [11] was 0.192; in assay [12], -0.0842; in assay [13] it was 0.543; in assay [15], -0.727; in [16] it was -0.2; in assay [17], -0.636. The composite z-score in assay [18] was -0.359; in assay [19] it was -1.13; in [20], 0.223. In addition, the z-score in [2] was 0.0005 (inactive); in assay [3], -0.299 (inactive); in assay [4], 0.0668 (inactive); in assay [6] it was 0.167 (inactive); in assay [14] it was 0.323 (inactive).
Regarding `CC(C)[Si]1(C(C)C)OCc2cc(-c3ccc(-c4ccc(Cl)c(Cl)c4)o3)nc(-c3ccccc3)c21`, the composite z-score in [1] is -0.715; in assay [5] it was -1.75; in assay [7], -0.0803; in [8], -0.401; in assay [9], -0.444; in [10], -0.316. Also, the composite z-score in [11] is 1.33; in assay [12] it was -0.0755; in assay [13], 0.724; in [15], -1.08; in assay [16], -1.22; in assay [17] it was -1.84. Further, the figures for the composite z-score in assay [18], in assay [19] and in assay [20] were -1.04, -1.32 and 1.05, respectively. The z-score in [2] was 0.0932 (inactive); in assay [3], -1.39 (inactive); in assay [4], 0.265 (inactive); in assay [6] it was -0.184 (inactive); in [14], 0.14 (inactive).
On to `O[C@@H](Cc1ccccc1)[C@@H](/C=C/C1CC1)N(CC#Cc1ccccc1)Cc1ccccc1Br`, for which the composite z-score in [1] is -0.0917; in assay [5], 0.461; in assay [7] it was 0.0166; in [8] it was -1.33; in assay [9], -0.817; in assay [10], -0.339. Further, the composite z-score in assay [11] was -0.0214; in assay [12], -0.107; in assay [13] it was 1.38; in [15], -1.36; in assay [16], -0.689; in assay [17], -1.29. The composite z-score was -1.62 in [18], -1.88 in assay [19] and 0.171 in assay [20]. Besides, the z-score is 0.298 (inactive) in assay [2]; 0.398 (inactive) in assay [3]; 1.43 (inactive) in assay [4]; 0.247 (inactive) in assay [6]; -1.39 (inactive) in [14].
